Reference: PubChem BioAssay (NCATS)
Inconclusive results are not listed. Activity calls are given as the source filed them. The call rests on the fitted dose curve; in most records, active means well fitted cell-killing curve with a large enough effect; inconclusive means small, poorly fitted or top-dose-only effect, or effect the other way; inactive means no such curve, though single readings can be large or run the other way.

Assay: Quantitative High-Throughput drug screen in 47 multiple myeloma cell lines against the NCATS MIPE library collection: FR4_PLB cell viability assay (AID 1918924; further: nearly all actives have a fitted effect of over 35% in size)
Settings: FR4_PLB myeloma cells viability, CellTiter-Glo ATP, 48 h; series mostly up to 45.8 µM
Method in brief: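 Relative luminescence from CellTiter-Glo served as the viability signal, referenced to DMSO-treated (100%) and cell-free medium (0%) controls. Treatment lasted 48 hours at 37C with 500 cells per well.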
Potency means the concentration at half of the fitted maximal effect.

Structure (SMILES) | Potency
N#Cc1ccc(C(c2ccc(C#N)cc2)n2cncn2)cc1 | 14.8 µM (active)
Cn1c(=O)c(F)c(Nc2ccc(I)cc2F)c2c(=O)n(C[C@@H](O)CO)cnc21 | inactive
Cc1cccc(-c2nn(C(=S)Nc3ccccc3)cc2-c2ccnc3ccccc23)n1 | inactive
COc1ccc(COc2cc3oc(=O)c4cc(C(C)O)ccc4c3cc2OC)cc1 (stereo not given) | 13.2 µM (active)
Cc1c(C)c2c(c(C)c1O)CCC(C)(COc1ccc(CC3SC(=O)NC3=O)cc1)O2 (stereo not given) | inactive

Assay: Quantitative High-Throughput drug screen in 47 multiple myeloma cell lines against the NCATS MIPE library collection: Delta47_JCRB cell viability assay (AID 1918925; further: nearly all actives have a fitted effect of over 45% in size)
Settings: Delta47 myeloma viability, CellTiter-Glo ATP, 48 h; series mostly up to 45.8 µM
Method in brief: (§1)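 Myeloma cells (500 per well) were exposed to MIPE 4.0 compounds by pin transfer and incubated 48 hours at 37C, 5% CO2. Viability was read as ATP by CellTiter-Glo luminescence, normalised to DMSO (100%) and media-only (0%) wells.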

Structure (SMILES) | Potency
COCCNCCCn1c(C(=O)CF)c(-c2ccc(C)cc2)c2c(N)ncnc21 | inactive
Cc1ccc(-n2nc(C(C)(C)C)cc2NC(=O)Nc2ccc(OCCN3CCOCC3)c3ccccc23)cc1 | 2.64 µM (active)
CCOc1cc(N2CCC(O)CC2)ccc1Nc1ncc2c(n1)N(C)c1ccccc1C(=O)N2C | 4.18 µM (active)
COc1ccc2c3n(c(=NC(=O)c4cccnc4)nc2c1OC)CCN3 | 2.09 µM (active)
COc1ccccc1[C@H](c1cccc2ccccc12)[C@@](C)(C#N)C(=O)N1CCC(c2cccc(C(F)(F)F)c2)CC1 | 8.33 µM (active)
CCn1c(-c2nonc2N)nc2c(C#CC(C)(C)O)ncc(OC[C@H]3CCCNC3)c21 | 0.0469 µM (active)
Oc1cccc(-c2nc(N3CCOCC3)c3oc4ncccc4c3n2)c1 | 0.0171 µM (active)
COc1ccc(C2=N[C@H](c3ccc(Cl)cc3)[C@H](c3ccc(Cl)cc3)N2C(=O)N2CCNC(=O)C2)c(OC(C)C)c1 | 2.35 µM (active)
CN[C@@H](C)C(=O)N[C@H]1CCCC[C@H]2CC[C@@H](C(=O)N[C@@H](c3ccccc3)c3cn(CCCCc4ccc(CCCCn5cc([C@@H](NC(=O)[C@@H]6CC[C@@H]7CCCC[C@H](NC(=O)[C@H](C)NC)C(=O)N76)c6ccccc6)nn5)cc4)nn3)N2C1=O | 3.72 µM (active)
CS(=O)(=O)Oc1ccc2c(NC(N)=O)c(C(=O)c3ccc(Cl)cc3Cl)oc2c1 | 14.8 µM (active)
Cc1cc([C@@H](C)Nc2ccccc2C(=O)O)c2nc(N3CCOCC3)cc(=O)n2c1 | 2.7 µM (active)
S=C(NCc1ccc2c(c1)OCO2)N1CCN(c2ncnc3c2oc2ccccc23)CC1 | 1.08 µM (active)
OCCC#Cc1nc(-c2ccc(F)cc2)c(-c2ccncc2)n1CCCc1ccccc1 | 13.2 µM (active)
CCC(=O)N[C@H]1CC[C@H](C(=O)N(C)c2ccc(-c3nc4ccccc4o3)cc2)C1 | 8.33 µM (active)
CC(c1cc2ccccc2s1)N(O)C(N)=O (stereo not given) | inactive
CCOc1cc(C(=O)Nc2ccc(Cl)c(-c3nc4ccccc4[nH]3)c2)cc(OCC)c1OCC | 18.7 µM (active)
COc1nc(-c2ccc3c(c2)OCO3)n(-c2ccc(NC(=O)CSc3ccccc3)cc2)n1 | inactive
CCc1cc(Nc2nccc(-c3c(-c4ccc(OC)c(C(=O)Nc5c(F)cccc5F)c4)nc4ccccn34)n2)c(OC)cc1N1CCC(N2CCN(S(C)(=O)=O)CC2)CC1 | 5.26 µM (active)
Cc1cccc(-c2nn(C(=S)Nc3ccccc3)cc2-c2ccnc3ccccc23)n1 | 16.6 µM (active)
COc1ccc(COc2cc3oc(=O)c4cc(C(C)O)ccc4c3cc2OC)cc1 (stereo not given) | 11.8 µM (active)

Assay: Quantitative High-Throughput drug screen in 47 multiple myeloma cell lines against the NCATS MIPE library collection: EJM_DSMZ cell viability assay (AID 1918926; further: nearly all actives have a fitted effect of over 30% in size)
Settings: EJM myeloma cell viability, CellTiter-Glo ATP, 48 h; series mostly up to 45.8 µM
Method in brief: as §1

Structure (SMILES) | Potency
Fc1ccc(Cl)cc1-c1nc(Nc2ccncc2)c2nccnc2n1 | 8.33 µM (active)
COCCNCCCn1c(C(=O)CF)c(-c2ccc(C)cc2)c2c(N)ncnc21 | 4.18 µM (active)
Cc1ccc(-n2nc(C(C)(C)C)cc2NC(=O)Nc2ccc(OCCN3CCOCC3)c3ccccc23)cc1 | 18.7 µM (active)
COc1ccc2c3n(c(=NC(=O)c4cccnc4)nc2c1OC)CCN3 | 7.43 µM (active)
Cc1c(CCOc2ccc(C(=O)O)cc2)c2cc(Cl)ccc2n1C(c1ccccc1)c1ccccc1 | inactive
COc1ccccc1[C@H](c1cccc2ccccc12)[C@@](C)(C#N)C(=O)N1CCC(c2cccc(C(F)(F)F)c2)CC1 | 13.2 µM (active)
c1ccc(-c2nn3c(c2-c2ccnc4cc(OCCN5CCOCC5)ccc24)CCC3)nc1 | inactive
COc1ccccc1-c1cccc(-c2c(O)c3cc(C#N)c(Cl)cc3[nH]c2=O)c1 | inactive
N#CC[C@H](C1CCCC1)n1cc(-c2ncnc3[nH]ccc23)cn1 | 7.43 µM (active)
Oc1cccc(-c2nc(N3CCOCC3)c3oc4ncccc4c3n2)c1 | 6.79 µM (active)
CN[C@@H](C)C(=O)N[C@H]1CCCC[C@H]2CC[C@@H](C(=O)N[C@@H](c3ccccc3)c3cn(CCCCc4ccc(CCCCn5cc([C@@H](NC(=O)[C@@H]6CC[C@@H]7CCCC[C@H](NC(=O)[C@H](C)NC)C(=O)N76)c6ccccc6)nn5)cc4)nn3)N2C1=O | 5.26 µM (active)
CCC(C)(C)C(=O)O[C@H]1C[C@@H](C)C=C2C=C[C@H](C)[C@H](CC[C@@H]3C[C@@H](O)CC(=O)O3)[C@H]21 | inactive
CS(=O)(=O)Oc1ccc2c(NC(N)=O)c(C(=O)c3ccc(Cl)cc3Cl)oc2c1 | inactive
CCC(=O)N[C@H]1CC[C@H](C(=O)N(C)c2ccc(-c3nc4ccccc4o3)cc2)C1 | 16.6 µM (active)
CC(c1cc2ccccc2s1)N(O)C(N)=O (stereo not given) | inactive
COc1ccc(CCN2CCN(CCCc3ccccc3)CC2)cc1OC | inactive
CCOc1cc(C(=O)Nc2ccc(Cl)c(-c3nc4ccccc4[nH]3)c2)cc(OCC)c1OCC | 13.2 µM (active)
COc1nc(-c2ccc3c(c2)OCO3)n(-c2ccc(NC(=O)CSc3ccccc3)cc2)n1 | inactive
CCCc1nn(C)c2c(=O)[nH]c(-c3cc(S(=O)(=O)N4CCN(C)CC4)ccc3OCC)nc12 | inactive
CCc1cc(Nc2nccc(-c3c(-c4ccc(OC)c(C(=O)Nc5c(F)cccc5F)c4)nc4ccccn34)n2)c(OC)cc1N1CCC(N2CCN(S(C)(=O)=O)CC2)CC1 | 10.5 µM (active)
N#Cc1ccc(C(c2ccc(C#N)cc2)n2cncn2)cc1 | inactive
Cn1c(=O)c(F)c(Nc2ccc(I)cc2F)c2c(=O)n(C[C@@H](O)CO)cnc21 | inactive
Cc1cccc(-c2nn(C(=S)Nc3ccccc3)cc2-c2ccnc3ccccc23)n1 | 11.8 µM (active)
COc1ccc(COc2cc3oc(=O)c4cc(C(C)O)ccc4c3cc2OC)cc1 (stereo not given) | 16.6 µM (active)
Cc1c(C)c2c(c(C)c1O)CCC(C)(COc1ccc(CC3SC(=O)NC3=O)cc1)O2 (stereo not given) | inactive
